An excerpt weighted towards active compounds, which were near 2.9% of everything screened.
ATXN2 expr inh – Primary qHTS for Inhibitors of ATXN expression. HEK-293 ATXN2-luciferase reporter, luminescence, 24 h. Potency, µM (titrated, usually from 57 µM), for the others: top-dose activity change, negative = inhibition, hits mostly inhibitors. hit rate 0.72% among 360,000. AID 1745845, 2022; also: % is scaled to controls: 0 for no effect and ±100 for the full control effect; nearly all actives have a fitted effect of over 55% in size
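ATXN2-luciferase reporter cells (luciferase flanked by upstream and downstream ATXN2 gene portions) were treated 24 h at 37 °C with compounds at up to 57 uM. SteadyGlo luminescence gave expression; GF-AFC fluorescence gave viability.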
A549 tox-1 – Nrf2 qHTS screen for inhibitors: counterscreen for cytotoxicity. A549 ARE-Fluc cells, CellTiter-Fluor viability, 18-24 h. AID 504648, 2011. Potency, µM (top dose mostly 46 µM), for the others: top-dose activity change, negative = cytotoxicity, actives largely listed as inhibitors. hit rate 0.16% among 390,000; also: % is scaled to controls: 0 for no effect and ±100 for the full control effect
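A549 ARE_Fluc cells in 5% FBS OPTI-MEM were exposed to compounds in concentration-response for 18-24 h at 37 deg C. Viability was read by CellTiter-Fluor fluorescence (Ex 405/Em 525) after 30 min, before the luciferase read.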
Nrf2 block – Nrf2 qHTS screen for inhibitors | hit rate 2.1% among 360,000 | A549 ARE-Fluc reporter, luciferase luminescence, 18-24 h | Potency, µM (highest dose often 46 µM), without a hit: top-dose activity change, negative = inhibition, actives largely listed as inhibitors | AID 504444, 2011; also: % is scaled to controls: 0 for no effect and ±100 for the full control effect; nearly all actives have a fitted effect of over 60% in size
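Concentration-response testing used A549 ARE_Fluc cells at 5000 cells/well. Following an 18-24 h compound incubation, viability was read by fluorescence (Ex 405/Em 525) and luciferase output by luminescence.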
ATXN viability – Viability Counterscreen for Primary qHTS for Inhibitors of ATXN expression | S2 cells (HEK-293 line with an ATXN2-luciferase reporter) viability, CellTiter-Fluor protease fluorescence, 24 h | hit rate 0.49% among 400,000 | Potency, µM (doses to about 56.7 µM), hits mostly cytotoxic; also: nearly all actives have a fitted effect of over 40% in size
Nrf2 ARE act – qHTS of Nrf2 Activators. Potency, µM (series often up to 46.1 µM), for the others: at the highest dose activation, usual class: activators. hit rate 0.31% among 410,000. AREc32 ARE-luciferase reporter (MCF7-derived line), luminescence, 24 h; also: % of control where 0% means no effect; nearly all actives have a fitted effect of over 65% in size
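AREc32 cells carrying an ARE-driven firefly luciferase, 1000 cells/well in OPTI-MEM with 5% FBS, dosed after overnight attachment and incubated 24 hr at 37 deg C. Steady-Glo luminescence read after 30 min at RT.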
FLuc counter 3 – Nrf2 qHTS screen for inhibitors: Purified Fluc Biochemical Counterscreen for Hit Validation; shares compounds with Nrf2 block; purified firefly luciferase, luminescence inhibition; Potency, µM (highest dose often 57.5 µM), for inactives: top-dose activity change, negative = inhibition, actives largely listed as inhibitors; hit rate 4% among 1,400; AID 720522, 2013; also: % is scaled to controls: 0 for no effect and ±100 for the full control effect; nearly all actives have a fitted effect of over 65% in size
Target sequence (P08659 whole entry, looked up): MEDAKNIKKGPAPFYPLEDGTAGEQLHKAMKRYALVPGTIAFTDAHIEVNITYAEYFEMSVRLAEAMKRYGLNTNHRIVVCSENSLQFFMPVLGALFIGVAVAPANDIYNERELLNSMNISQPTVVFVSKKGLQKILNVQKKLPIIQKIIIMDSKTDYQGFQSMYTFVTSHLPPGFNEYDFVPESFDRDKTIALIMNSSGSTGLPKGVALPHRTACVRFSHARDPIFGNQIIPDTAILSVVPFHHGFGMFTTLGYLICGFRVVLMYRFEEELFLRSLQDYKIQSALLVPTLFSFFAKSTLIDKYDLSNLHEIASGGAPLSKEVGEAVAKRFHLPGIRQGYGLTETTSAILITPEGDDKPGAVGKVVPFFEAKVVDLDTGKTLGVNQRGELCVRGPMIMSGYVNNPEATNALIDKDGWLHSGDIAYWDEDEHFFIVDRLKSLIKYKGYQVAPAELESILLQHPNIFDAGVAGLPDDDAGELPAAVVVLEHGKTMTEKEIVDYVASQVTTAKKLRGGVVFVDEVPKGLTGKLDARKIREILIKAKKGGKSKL
A549 tox-2 – Nrf2 qHTS screen for inhibitors: A549 ARE-Fluc Cytotoxicity Counterscreen for Hit Validation; shares compounds with Nrf2 block; A549 ARE-Fluc cells, cytotoxicity counterscreen; Potency, µM (titrated, usually from 46.1 µM), inactives show at the highest dose activity change, negative = cytotoxicity, most hits filed as inhibitors; hit rate 2% among 1,400; AID 720523, 2013;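 also: cells exposed to compounds for 18 to 24 hours; % is scaled to controls: 0 for no effect and ±100 for the full control effect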
Nrf2 ARE inh – Nrf2 qHTS screen for inhibitors: Nrf2 A549 ARE-Fluc Confirmation Assay for Hit Validation. AID 720524, 2013. A549 ARE-firefly luciferase reporter, luminescence. shares compounds with Nrf2 block. Potency, µM (titrated, usually from 46.1 µM), for inactives: at the highest dose activity change, negative = inhibition, most hits filed as inhibitors. hit rate 74% among 1,400; also: % is scaled to controls: 0 for no effect and ±100 for the full control effect; nearly all actives have a fitted effect of over 65% in size
* marks the source's active call; other numbers are inactive results; i = inactive; ? = inconclusive; . = not tested or not shown; [ ] = remark or other dose. Calls follow the shape of the dose curve; as a rule, active = well fitted curve in the direction sought with a large enough effect; inconclusive = small, poorly fitted or top-dose-only effect, or another doubt; inactive = no such curve, though single readings can be large; an effect the other way counts as inactive or inconclusive. Potency is read from the fitted curve at half-maximal effect.

SMILES	ATXN2 expr inh	A549 tox-1	Nrf2 block	ATXN viability	Nrf2 ARE act	FLuc counter 3	A549 tox-2	Nrf2 ARE inh
Cn1nnnc1SCc1ccc(C(=O)Nc2nccs2)cc1	46.5%	-0.3%[1.84 µM]	?	i	0.9%	.	.	.
CC(=O)OCC(=O)[C@@]1(O)CC[C@H]2[C@@H]3CCC4=CC(=O)CC[C@]4(C)[C@H]3[C@@H](O)C[C@@]21C	1.5%	-8.8%	0.0411µM*	i	-0.8%	2.1%	-1.7%	0.0731µM*
CN(CCOc1ccc(Cl)cc1)C(=O)c1cccc(S(=O)(=O)N2CCN(Cc3ccccc3)CC2)c1	.	-10.0%	8.2µM*	?	0.3%	-0.1%	-29.1%	9.2µM*
Cc1ccc2nsnc2c1S(=O)(=O)Nc1cccc2nsnc12	1.1%	-18.0%	-18.4%	?	0.3%	.	.	.
Cc1cc(C)nc(NC(=O)CN2C(=O)c3ccccc3S2(=O)=O)n1	3.2%	-8.5%	11.5%	?	-0.4%	.	.	.
C[C@]12C=CC(=O)C=C1CC[C@@H]1C2[C@@H](O)C[C@@]2(C)C1CC[C@]2(O)C(=O)COC(=O)CCC(=O)O (stereo partly specified)	6.8%	-2.4%	0.13µM*	i	2.8%	-3.1%	-0.3%	?
NCCCNc1ncnc2ccc(-c3ccc4c(c3)OCO4)cc12	.	-7.6%	0.0%	.	.	.	.	.
C[C@]12C[C@H](O)[C@H]3[C@@H](CCC4=CC(=O)CC[C@@]43C)[C@@H]1CC[C@@H]2C(=O)CO	4.2%	-8.2%	0.411µM*	i	3.2%	2.1%	-4.7%	1.3µM*
COc1ccc(CNc2ncnc3c2[nH]c2ccccc23)cc1	?	-19.2%	4.61µM*	i	8.2%	?	-19.8%	5.17µM*
COc1ccc2c(c1)c(C)cc[n+]2Cc1ccccc1	-24.6%	-17.6%	6.51µM*	i	-0.7%	-0.7%	-0.3%	10.3µM*
O=C(C1CCCN(c2ncnc3c2nc2n3CCCCC2)C1)N1CCN(c2ccccc2F)CC1 (stereo unspecified)	2.6%	0.2%	-28.6%	i	-1.2%	.	.	.
O=C(N/N=C/c1cccnc1)c1cccc(Br)c1	-2.0%	2.2%	16.3%	i	3.1%	.	.	.
CCC(/C=C1\Oc2ccc(OC)cc2N1C)=C\c1sc2ccccc2[n+]1CCCS(=O)(=O)[O-]	-7.5%[2.22 µM]	-12.5%	-7.0%	?	0.1%	.	.	.
Cc1nc(CN(C)C(=O)c2cc(COc3ccc4ncccc4c3)on2)cs1	-11.3%[11.3 µM]	-14.6%	2.91µM*	i	0.0%	-16.8%	-5.5%	-41.9%
CC(=O)Nc1ccc(S(=O)(=O)NCCSCc2ccc(Cl)cc2Cl)cc1	-16.2%	-3.8%	9.2µM*	i	-0.7%	1.7%	-4.2%	10.3µM*
O=C1CC(c2ccco2)Cc2[nH]c(=O)c(C(=O)Nc3ccccc3)cc21 (stereo unspecified)	.	.	.	.	.	-17.2%	-9.5%	?
COc1ccc(C(O)c2nc3ccccc3n2C)cc1OC (stereo unspecified)	-10.1%	-4.7%[1.84 µM]	3.66µM*	i	-0.3%	-0.3%	0.7%	?
CCCCCN(C(=O)CCC(=O)OCc1ccc(C(C)C)cc1)c1c(N)n(CCCC)c(=O)[nH]c1=O	?	?	?	i	-0.1%	.	.	.
O=C(NCc1cccs1)c1nc2c(nnn2Cc2ccccc2Cl)c(=O)[nH]1	?	?	5.8µM*	?	-1.4%	?	?	2.06µM*
CC[n+]1c(/C=C/c2cc([N+](=O)[O-])ccc2O)ccc2ccccc21	13.9%	-16.9%	?	?	28.9%	.	.	.
CCOc1ccccc1N1CC(c2nc3ccccc3n2CCCOc2ccc(OC)cc2)CC1=O (stereo unspecified)	9.1%	-20.6%	?	i	-0.1%	.	.	.
CC(C)(CNC(=O)CO/N=C1/C=C2CCC3C(C(O)C[C@@]4(C)C3CC[C@]4(O)C(=O)CO)[C@@]2(C)CC1)C(O)C(=O)O (stereo partly specified)	.	-3.0%	1.84µM*	i	0.3%	-1.7%	-1.7%	.
O=C(Nc1ccc(CN2CCOCC2)cc1)c1ccc(Br)cc1	-22.4%	2.9%	-23.0%	i	4.5%	.	.	.
Cc1nc(C)c(C(=O)N2CCc3c(cnc(C)c3CNC(=O)c3cncs3)C2)s1	.	.	.	i	.	.	.	.
CC1CCN(C(=O)CSc2nc3c(cnn3-c3ccccc3)c(=O)[nH]2)CC1	2.9%	-14.3%	5.8µM*	i	0.2%	2.7%	-23.2%	-26.4%
SMILES	ATXN2 expr inh	A549 tox-1	Nrf2 block	ATXN viability	Nrf2 ARE act	FLuc counter 3	A549 tox-2	Nrf2 ARE inh
O=c1[nH]c(=O)n([C@@H]2O[C@H](CO)[C@@H](O)[C@H]2O)cc1F	.	.	.	.	.	-0.2%	?	46.0%
COc1cc(NCCCC(C)N)c2ncccc2c1 (stereo unspecified)	14.8%	?	5.8µM*	i	-4.3%	-4.0%	-23.3%	?
CCC1CCCCN1C(=O)c1cc(COc2ccc3ncccc3c2)on1 (stereo unspecified)	-32.9%	?	2.06µM*	i	2.5%	0.0%	-6.9%	.
O=C(Cc1c[nH]c2ccccc12)N1CCC(n2c(C3CCCO3)nc3cc(C(F)(F)F)ccc32)CC1 (stereo unspecified)	.	.	.	i	.	.	.	.
CCOc1cc(/C=C(\C#N)C(=O)Nc2ccccc2C(=O)O)ccc1OC(=O)c1ccc(C)cc1	-5.0%	-2.1%	2.06µM*	?	5.3%	?	-0.5%	4.61µM*
O=C(/C=C/c1ccccc1)NC(NC(=S)Nc1ccc(Cl)cc1)C(Cl)(Cl)Cl (stereo unspecified)	?	?	6.51µM*	i	3.3%	?	?	5.17µM*
Cc1cc(C)n2nc(SCC(=O)Nc3ccccc3F)nc2n1	-12.5%	1.3%	0.1%	i	-1.0%	.	.	.
O=C(NC1CC1)[C@@H]1C[C@@H](Sc2nc3ccccc3[nH]2)CN1CC1CCCCC1	.	.	.	i	.	.	.	.
CCN(c1ccccc1)S(=O)(=O)c1ccc(C(=O)Nc2nnc(-c3ccco3)o2)cc1	.	-22.4%	5.17µM*	i	-2.3%	0.9%	-26.3%	5.17µM*
